Experimental data published in PubChem BioAssay AID1159580 (chemical genetic matrix, 2015).
Out of some 5,500 compounds screened, about 2,000 (36%) were called active. Another 18% or so got no clear call; they are omitted. Cut-off read from the data, not from the text of the source: active = normalized growth mostly below about 0.91 (no sharp cut-off); inconclusive = no clear call, values can overlap the other calls; inactive = mostly above about 0.92. This is one part of the list.

Assay: chemical genetic growth profiling, strain panel (AID 1159580);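 note: tested at 20 µM; growth read once vehicle control cultures reached saturation at 30 °C; 1 = growth at the plate median or of vehicle wells; lower values mean less growth of the strain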
Settings: growth OD

Measured: normalized growth

C/C=C(\C)C(=O)O[C@H]1C[C@@H](OC(C)=O)[C@@]2(C(=O)OC)CO[C@@H]3C2[C@]12CO[C@](O)(C(=O)OC)[C@H]2[C@](C)(C12O[C@@]1(C)[C@H]1C[C@@H]2OC2OC=C[C@@]21O)[C@@H]3O (some centres not stated)
inactive: S. cerevisiae deletion strains, locus YJR075W, strain HOC1, stronger effect = lower value 0.998 | S. cerevisiae deletion strains, locus YKL009W, strain mrt4, stronger effect = lower value 0.996 | S. cerevisiae deletion strains, locus YKL068W, stronger effect = lower value 0.987 | S. cerevisiae deletion strains, locus YKL085W, strain MDH1 (second series), stronger effect = lower value 0.998 | S. cerevisiae deletion strains, locus YKL085W, strain MDH1, stronger effect = lower value 0.998 | S. cerevisiae deletion strains, locus YKL160W, strain elf1, stronger effect = lower value 0.954 | S. cerevisiae deletion strains, locus YKL190W, strain CNB1, stronger effect = lower value 0.997 | S. cerevisiae deletion strains, locus YKR001C, strain vps1, stronger effect = lower value 0.988 | S. cerevisiae deletion strains, locus YKR026C, strain gcn3, stronger effect = lower value 0.992 | S. cerevisiae deletion strains, locus YKR091W, strain srl3, stronger effect = lower value 0.964 | S. cerevisiae deletion strains, locus YLL001W, strain dnm1, stronger effect = lower value 0.965 | S. cerevisiae deletion strains, locus YLL026W, stronger effect = lower value 0.978 | S. cerevisiae deletion strains, locus YLL041C, strain sdh2, stronger effect = lower value 0.975 | S. cerevisiae deletion strains, locus YLR027C, strain aat2, stronger effect = lower value 0.991 | S. cerevisiae deletion strains, locus YLR039C, strain RIC1, stronger effect = lower value 1.04 | S. cerevisiae deletion strains, locus YLR058C, strain SHM2, stronger effect = lower value 0.982 | S. cerevisiae deletion strains, locus YLR102C, strain apc9, stronger effect = lower value 0.979 | S. cerevisiae deletion strains, locus YLR113W, strain HOG1, stronger effect = lower value 1.02 | S. cerevisiae deletion strains, locus YLR221C, strain rsa3, stronger effect = lower value 0.999 | S. cerevisiae deletion strains, locus YLR258W, strain gsy2, stronger effect = lower value 0.969 | S. cerevisiae deletion strains, locus YLR262C, strain YPT6 (second series), stronger effect = lower value 0.968 | S. cerevisiae deletion strains, locus YLR262C, strain YPT6, stronger effect = lower value 1.03 | S. cerevisiae deletion strains, locus YLR268W, strain sec22, stronger effect = lower value 0.913 | S. cerevisiae deletion strains, locus YLR320W, strain mms22, stronger effect = lower value 0.992 | S. cerevisiae deletion strains, locus YLR330W, strain CHS5, stronger effect = lower value 0.996 | S. cerevisiae deletion strains, locus YLR342W, strain FKS1 (second series), stronger effect = lower value 1.05 | S. cerevisiae deletion strains, locus YLR342W, strain FKS1, stronger effect = lower value 0.983 | S. cerevisiae deletion strains, locus YLR357W, strain rsc2, stronger effect = lower value 0.978 | S. cerevisiae deletion strains, locus YLR370C, strain arc18, stronger effect = lower value 0.987 | S. cerevisiae deletion strains, locus YLR371W, strain rom2, stronger effect = lower value 0.971 | S. cerevisiae deletion strains, locus YLR384C, strain iki3, stronger effect = lower value 0.976 | S. cerevisiae deletion strains, locus YLR418C, strain cdc73, stronger effect = lower value 1 | S. cerevisiae deletion strains, locus YML016C, strain PPZ1, stronger effect = lower value 0.985 | S. cerevisiae deletion strains, locus YML032C, strain rad52, stronger effect = lower value 0.957 | S. cerevisiae deletion strains, locus YML120C, strain ndi1, stronger effect = lower value 0.979 | S. cerevisiae deletion strains, locus YML124C, strain tub3, stronger effect = lower value 0.99 | S. cerevisiae deletion strains, locus YMR058W, strain fet3, stronger effect = lower value 0.973 | S. cerevisiae deletion strains, locus YMR078C, strain ctf18, stronger effect = lower value 0.963 | S. cerevisiae deletion strains, locus YMR125W, strain sto1, stronger effect = lower value 0.958 | S. cerevisiae deletion strains, locus YMR129W, stronger effect = lower value 0.991 | S. cerevisiae deletion strains, locus YMR205C, strain PFK2, stronger effect = lower value 0.984 | S. cerevisiae deletion strains, locus YMR223W, strain ubp8, stronger effect = lower value 0.998 | S. cerevisiae deletion strains, locus YMR231W, strain pep5, stronger effect = lower value 0.968 | S. cerevisiae deletion strains, locus YMR263W, strain SAP30, stronger effect = lower value 0.987 | S. cerevisiae deletion strains, locus YMR307W, strain GAS1, stronger effect = lower value 0.987 | S. cerevisiae deletion strains, locus YNL067W, strain RPL9B, stronger effect = lower value 0.979 | S. cerevisiae deletion strains, locus YNL071W, strain lat1, stronger effect = lower value 0.983 | S. cerevisiae deletion strains, locus YNL128W, strain TEP1, stronger effect = lower value 0.993 | S. cerevisiae deletion strains, locus YNL153C, strain GIM3, stronger effect = lower value 0.988 | S. cerevisiae deletion strains, locus YNL183C, strain NPR1, stronger effect = lower value 0.972 | S. cerevisiae deletion strains, locus YNL209W, strain ssb2, stronger effect = lower value 0.989 | S. cerevisiae deletion strains, locus YNL233W, strain BNI4, stronger effect = lower value 0.98 | S. cerevisiae deletion strains, locus YNL248C, strain rpa49, stronger effect = lower value 0.967 | S. cerevisiae deletion strains, locus YNL250W, strain rad50, stronger effect = lower value 0.981 | S. cerevisiae deletion strains, locus YNL271C, strain bni1, stronger effect = lower value 0.97 | S. cerevisiae deletion strains, locus YNL298W, strain CLA4, stronger effect = lower value 0.968 | S. cerevisiae deletion strains, locus YNL307C, strain MCK1, stronger effect = lower value 0.983 | S. cerevisiae deletion strains, locus YNL322C, strain KRE1 (second series), stronger effect = lower value 0.977 | S. cerevisiae deletion strains, locus YNL322C, strain KRE1, stronger effect = lower value 0.995 | S. cerevisiae deletion strains, locus YNR049C, strain mso1, stronger effect = lower value 0.976 | S. cerevisiae deletion strains, locus YNR052C, strain pop2, stronger effect = lower value 0.973 | S. cerevisiae deletion strains, locus YOL006C, strain TOP1, stronger effect = lower value 0.926 | S. cerevisiae deletion strains, locus YOL012C, strain htz1 0.809 | S. cerevisiae deletion strains, locus YOL147C, strain pex11, stronger effect = lower value 0.981 | S. cerevisiae deletion strains, locus YOR001W, strain rrp6, stronger effect = lower value 0.995 | S. cerevisiae deletion strains, locus YOR061W, strain CKA2, stronger effect = lower value 0.989 | S. cerevisiae deletion strains, locus YOR069W, strain VPS5, stronger effect = lower value 0.982 | S. cerevisiae deletion strains, locus YOR070C, strain gyp1, stronger effect = lower value 1 | S. cerevisiae deletion strains, locus YOR080W, strain dia2, stronger effect = lower value 0.991 | S. cerevisiae deletion strains, locus YOR083W, strain WHI5, stronger effect = lower value 0.968 | S. cerevisiae deletion strains, locus YOR106W, strain vam3, stronger effect = lower value 0.938 | S. cerevisiae deletion strains, locus YOR136W, strain idh2, stronger effect = lower value 0.974 | S. cerevisiae deletion strains, locus YOR144C, strain elg1, stronger effect = lower value 0.973 | S. cerevisiae deletion strains, locus YOR184W, strain ser1, stronger effect = lower value 0.967 | S. cerevisiae deletion strains, locus YOR231W, strain MKK1, stronger effect = lower value 0.989 | S. cerevisiae deletion strains, locus YOR265W, strain rbl2, stronger effect = lower value 0.984 | S. cerevisiae deletion strains, locus YOR270C, strain vph1, stronger effect = lower value 0.93 | S. cerevisiae deletion strains, locus YOR290C, strain snf2, stronger effect = lower value 0.946 | S. cerevisiae deletion strains, locus YOR316C, strain cot1, stronger effect = lower value 0.977 | S. cerevisiae deletion strains, locus YPL051W, strain arl3, stronger effect = lower value 0.98 | S. cerevisiae deletion strains, locus YPL055C, strain LGE1, stronger effect = lower value 1.01 | S. cerevisiae deletion strains, locus YPL078C, strain atp4, stronger effect = lower value 0.942 | S. cerevisiae deletion strains, locus YPL106C, strain sse1, stronger effect = lower value 1 | S. cerevisiae deletion strains, locus YPL240C, strain hsp82, stronger effect = lower value 0.985 | S. cerevisiae deletion strains, locus YPL241C, strain CIN2, stronger effect = lower value 1 | S. cerevisiae deletion strains, locus YPL256C, strain CLN2, stronger effect = lower value 0.971 | S. cerevisiae deletion strains, locus YPR119W, strain clb2, stronger effect = lower value 0.991 | S. cerevisiae deletion strains, locus YPR141C, strain kar3, stronger effect = lower value 0.977 | S. cerevisiae deletion strains, locus YPR163C, strain tif3, stronger effect = lower value 0.97 | S. cerevisiae deletion strains, locus YPR167C, strain met16, stronger effect = lower value 0.978 | S. cerevisiae deletion strains, strain wtn01, stronger effect = lower value 0.948 | S. cerevisiae strains, strain wild type, stronger effect = lower value 0.994
